In the library only some 2.3% were active in any assay of this set; here they are far more common.
CF NFkB block: inhibitors of PAF-induced NF-kB signaling, primary screen, cell-based, GFP fluorescence, uHTS; AID 588850, 2011; hit rate 0.86% among 360,000; inhibition, % at 5 µM; KKLEB NF-kB-GFP reporter, GFP fluorescence overnight;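 active = at least 50% inhibition at 5 µM, scaled per plate between neutral and stimulator controls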;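 also: PAF is a Pseudomonas aeruginosa culture filtrate used as stimulus; plate controls were PAF-stimulated DMSO wells for no effect and unstimulated DMSO wells for full effect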
TWEAK-Fn14 inh: inhibitors of TWEAK-Fn14 signaling, primary screen, luciferase reporter cells, uHTS; TWEAK-stimulated Fn14 reporter cells, luciferase luminescence, 8 h; inhibition, % at 10 µM; hit rate 2% among 360,000; in the data active = inhibition above about 50%
LGR2 inh: inhibitors of bursicon-induced LGR2 CRE-luciferase signal, primary screen, cell-based, HEK293, CRE-luciferase reporter, bursicon stimulation; Drosophila bursicon receptor LGR2 (rickets); bursicon-stimulated, 4 h; inhibition, % at 9.99 µM; hit rate 0.35% among 380,000;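 active = drop in luminescence signal, shown as inhibition above about 50% in the replicate tests, limit read from the data, passing the limit was not always enough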;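 also: agonist challenge used bursicon conditioned medium at about half maximal strength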
HIF-2a block: HIF-2a reporter inhibitors, primary screen, luminescence, 786-0 RCC cells; hit rate 0.72% among 360,000; 786-0 RCC cells HIF-2a reporter, luciferase luminescence, overnight; inhibition, % at 18.8 µM;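 active = inhibition of the luminescence signal of 40% or more relative to plate controls, in a single-dose primary screen at 18.75 µM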
iPSC survival up: enhancers of single-cell hiPSC survival, primary screen, ATPlite luminescence. 100% = ROCK inhibitor wells, 0% = DMSO. hit rate 0.044% among 360,000. survival enhancement, % at 20 µM; in the data active = survival enhancement above about 18%;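 also: cells exposed to compounds for 16 hours before the ATP read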
KKLEB tox: cytotoxicity in KKLEB CF airway cells, primary screen, cytotoxicity control for CF NF-kB inhibitor project, cell-based, uHTS, fluorescence assay plates | KKLEB CF airway cells viability, ATPlite luminescence, overnight; hits give low values; cells stimulated with P. aeruginosa culture filtrate | activity change (cytotoxicity), % at 5 µM | hit rate 0.36% among 360,000;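 active = corrected activity change at or below -50% at 5 µM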
* marks the source's active call; other numbers are inactive results; / = no result given.

SMILES | CF NFkB block | TWEAK-Fn14 inh | LGR2 inh | HIF-2a block | iPSC survival up | KKLEB tox
O=C(C[C@@H]1CC[C@@H]2[C@H](COC[C@@H](O)CN2C(=O)C2CC2)O1)NCc1ccncc1 | / | / | -2.6 | / | / | /
Cc1ccc(S(=O)(=O)Nc2ccc3c(c2)C(=O)N([C@@H](C)CO)C[C@H](C)[C@H](CN(C)CC2CCCCC2)OCCCC[C@@H](C)O3)cc1 | / | / | 4.1 | / | / | /
C[C@]12C=CC(=O)C=C1CC[C@H]1[C@@H]3C[C@@H](O)[C@](O)(C(=O)CO)[C@@]3(C)C[C@H](O)[C@@]12F | 76.8* | -6.8 | -5.2 | 23.2 | 0.1 | -15.5
CCN(CC)CCOC(=O)c1ccc(NC(=O)CCCN2C(=O)S/C(=C/c3ccc(OC)cc3)C2=S)cc1 | 28.6 | 72.5* | / | 78.8* | -0.6 | -0.6
CC(C)NC(=O)Nc1ccc2c(c1)C(=O)N([C@@H](C)CO)C[C@H](C)[C@@H](CN(C)CC1CCCCC1)OCCCC[C@@H](C)O2 | / | / | 14.8 | / | / | /
N#C[C@H]1[C@H](c2ccc(C#Cc3ccccc3F)cc2)[C@H](CO)N1C(=O)C1CCCC1 | / | / | 104.2* | / | / | /
O=C(Nc1ccccc1C(=O)Nc1nnc(C(F)(F)F)s1)c1ccccc1Cl | 56.2* | 61.5* | 24.7 | -4.5 | 0.0 | -60.7*
O=C(Nc1cccc(-c2csc(Nc3cccc(C(F)(F)F)c3)n2)c1)c1cc([N+](=O)[O-])cc(C(F)(F)F)c1 | 22.8 | 33.2 | 21.4 | 11.9 | -1.6 | -16.0
COc1ccc(C(C)NCCC(c2ccc(OC(C)C)cc2)c2ccccc2OC)cc1 (configuration not stated) | -1.5 | -1.8 | 98.7* | 27.0 | -0.7 | 0.3
CC(NC(=O)c1ccccc1)c1nnc(SCc2nc3ccccc3c(=O)[nH]2)n1C (configuration not stated) | -11.2 | -8.8 | 8.4 | 4.2 | 0.4 | 11.4
C[C@H](CO)N1C[C@H](C)[C@H](CN(C)C(=O)Nc2ccc(C(F)(F)F)cc2)Oc2ccc(NC(=O)c3ccncc3)cc2CC1=O | / | / | -8.4 | / | / | /
COC(=O)c1cc(Cl)c(NC(=O)c2cc3ccccc3o2)cc1OC | -22.0 | 54.3* | / | -160.7 | 1.4 | -3.9
CN(C)C(=O)[C@H]1[C@H](CO)[C@H]2Cn3c(ccc(-c4ccccc4)c3=O)[C@@H]1N2C(=O)C1CCC1 | / | / | 12.0 | / | / | /
O=C(Nc1cccc(S(=O)(=O)N2CCCCCC2)c1)c1cc(=O)c2ccccc2o1 | 17.4 | 62.5* | 22.7 | 20.4 | 0.2 | -3.6
CN(c1ccccc1)S(=O)(=O)c1cccc(NC(=O)c2cc(=O)c3ccccc3o2)c1 | 2.7 | 51.0* | 67.5* | 8.4 | 0.7 | 8.9
COc1ccc(CN(C)C[C@H]2Oc3ccc(NC(=O)Nc4ccc(C(F)(F)F)cc4)cc3CC(=O)N([C@H](C)CO)C[C@H]2C)cc1 | / | / | 42.3 | / | / | /
CC1(C)Cc2ccccc2C(/C(=N\Nc2cccc(Cl)c2)C(N)=O)=N1 | 26.7 | 55.6* | 37.2 | 21.7 | -0.6 | -11.6
CC(=O)Nc1ccc(NC(=O)c2cc(-c3cc(C)cc(C)c3O)n[nH]2)cc1 | 0.2 | 18.8 | -9.5 | -109.9 | -0.5 | -1.3
Cc1ccc(S(=O)(=O)NCCc2cc3ccc(C)c(C)c3[nH]c2=O)cc1 | -3.9 | 2.6 | 14.2 | -1.0 | -0.4 | -16.6
C[C@@H]1CN([C@@H](C)CO)C(=O)c2cc(Br)cnc2O[C@H]1CN(C)C(=O)C1CC1 | -2.1 | -6.3 | -26.3 | 12.7 | 20.1* | 4.0
Cc1noc(C)c1NC(=O)N(C)C[C@H]1Oc2c(NS(=O)(=O)c3c(C)noc3C)cccc2C(=O)N([C@@H](C)CO)C[C@H]1C | / | / | -8.2 | / | / | /
CO[C@@H]1CN(C)C(=O)c2cc(NC(=O)Nc3cccc(F)c3)ccc2OC[C@@H](C)N(C(=O)Nc2c(C)noc2C)C[C@H]1C | / | / | 1.2 | / | / | /
C[n+]1c2n(c3ccccc31)N=C(c1ccc(-c3ccccc3)cc1)CS2 | 24.7 | 54.1* | -23.5 | -2.9 | 3.2 | -20.3
CC(C)NC(=O)N(C)C[C@H]1Oc2ncc(C#CC3(O)CCCC3)cc2C(=O)N([C@H](C)CO)C[C@H]1C | / | / | 9.5 | / | / | /
Cc1ccc(C(=O)NCCn2cc(SCC(=O)N3CCOCC3)c3ccccc32)cc1 | -12.7 | 86.1* | 1.1 | -6.1 | -0.1 | 17.9
Cc1cccnc1Nc1nc(-c2ccccc2)cs1 | -16.8 | 25.3 | -29.6 | -189.7 | -0.5 | -9.8

Screening data deposited in PubChem BioAssay by several laboratories.
